Compounds with a hit are over-represented: about 2% of the library has one in this group of screens.
STK33 inh – blocks human STK33 kinase activity | actives 0.44% (n = 27,000) | AID 2322 | inhibition, % at 12.5 µM | ADP-Glo luminescence, MBP substrate; in the data active = inhibition above about 20%
Target sequence (Q9BYT3 whole entry, looked up): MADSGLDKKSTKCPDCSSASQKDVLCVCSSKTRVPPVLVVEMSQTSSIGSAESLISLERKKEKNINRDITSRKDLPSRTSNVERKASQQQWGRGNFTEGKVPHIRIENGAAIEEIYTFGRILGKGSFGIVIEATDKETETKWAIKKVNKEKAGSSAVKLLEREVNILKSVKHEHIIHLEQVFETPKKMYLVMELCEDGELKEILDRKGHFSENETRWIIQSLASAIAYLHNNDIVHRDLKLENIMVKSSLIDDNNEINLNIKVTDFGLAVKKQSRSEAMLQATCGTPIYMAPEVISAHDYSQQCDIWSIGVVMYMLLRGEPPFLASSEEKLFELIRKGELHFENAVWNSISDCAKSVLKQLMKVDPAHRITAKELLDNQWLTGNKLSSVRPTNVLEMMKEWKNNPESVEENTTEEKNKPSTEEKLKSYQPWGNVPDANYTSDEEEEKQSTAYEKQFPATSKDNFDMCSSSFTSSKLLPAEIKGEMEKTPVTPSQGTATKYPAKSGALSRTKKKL
p53 PUMA act – re-activators of the mutant p53 pathway; activation, % at 9.98 µM; actives 1.5% (n = 28,000); SW480 PUMA-promoter luciferase, p53 mutant reactivation; in the data active = activation above about 52%
ID4 SMM – binders of human ID4 protein. P47928. small molecule microarray, Flag-ID4 binding, fluorescence F/B. calls only. actives 1.2% (n = 31,000). AID 624137; call rule not given here;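 note: a binder raises fluorescence above local background on the spot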
The depositor's hits bear a star.

How did O=C1c2c(O)ccc(O)c2C(=O)c2c(NCCNCCO)ccc(NCCNCCO)c21 do in these assays?
STK33 inh: 58*; ID4 SMM: inactive

How did COC(=O)C(C(CO)Cc1ccc(O)c(OC)c1)C(O)c1ccc(O)c(OC)c1 (stereo unspecified) do in these assays?
STK33 inh: 0; p53 PUMA act: 5; ID4 SMM: inactive

What do the screens show for `C[C@@H]1CN([C@@H](C)CO)C(=O)c2cc(NC(=O)CCCN(C)C)ccc2O[C@@H]1CN(C)C(=O)Nc1cccc2ccccc12`?
p53 PUMA act: -7; ID4 SMM: inactive

How did COc1cc(NC(=O)COc2ccccc2[N+](=O)[O-])ccc1NC(=O)c1cccs1 do in these assays?
STK33 inh: -2; p53 PUMA act: -12; ID4 SMM: inactive

Results for O=C1O[C@@H](c2ccccc2)[C@@H](c2ccccc2)N2[C@@H](c3ccccc3OCCO)[C@]3(C(=O)Nc4ccc(C#CC5=CCCCC5)cc43)[C@@H](C(=O)NC[C@H](O)c3ccccc3)[C@H]12 ?
STK33 inh: 11

What do the screens show for `CCOc1ccc2[nH]c(C)c(CCC(C)=O)c(=O)c2c1`?
STK33 inh: -3; p53 PUMA act: 1; ID4 SMM: inactive

What do the screens show for `CCC1=Nc2cc(C(=O)N(C)Cc3ccccc3)ccc2Sc2ccc(C)cc21`?
p53 PUMA act: -17; ID4 SMM: inactive

What do the screens show for `COc1cc2c(cc1NC(=O)Cc1ccccc1[N+](=O)[O-])oc1ccccc12`?
STK33 inh: 3; p53 PUMA act: 87*; ID4 SMM: inactive

Results for O=C(O)CCCCCCC(=O)Nc1ccc(C2OC(CSc3ccncc3)CC(c3ccccc3)O2)cc1 (stereo unspecified) ?
ID4 SMM: active

What do the screens show for `Cc1ccc(-c2cc(C(=O)NCCCN3CCOCC3)no2)cc1`?
STK33 inh: -1; p53 PUMA act: -11; ID4 SMM: inactive

Results for O=C(CCSc1ccc([N+](=O)[O-])cc1)Nc1cccc2cccnc12 ?
STK33 inh: -2; p53 PUMA act: 12; ID4 SMM: inactive

Results for Cn1c(SCC(=O)n2c3c(c4ccccc42)CCCC3)nnc1-c1ccco1 ?
STK33 inh: -1; p53 PUMA act: -30; ID4 SMM: inactive

What do the screens show for `CC(C(=O)O)c1ccc(C(=O)c2cccs2)cc1` (stereo unspecified)?
STK33 inh: 0; ID4 SMM: inactive

What do the screens show for `CCCCC/C=C\C/C=C\CCCCCCCC(=O)O`?
STK33 inh: 0

How did COC(=O)COc1cccc(NC(=O)c2cccs2)c1 do in these assays?
STK33 inh: 1; p53 PUMA act: -6; ID4 SMM: inactive

What do the screens show for `COCC(=O)N(C)C[C@H]1Oc2cc(C#CC3CC3)ccc2S(=O)(=O)N([C@@H](C)CO)C[C@@H]1C`?
p53 PUMA act: -5

What do the screens show for `COc1ccc(NC(=O)CN(c2ccc(F)c(Cl)c2)S(C)(=O)=O)cc1Cl`?
STK33 inh: 1; p53 PUMA act: -1; ID4 SMM: inactive

What do the screens show for `O=C(COc1ccccc1[N+](=O)[O-])Nc1ccc2oc(-c3ccc(F)cc3Cl)nc2c1`?
STK33 inh: 5; p53 PUMA act: 51*; ID4 SMM: inactive

What do the screens show for `COc1ccc(-c2nc3ccccc3s2)cc1NC(=O)COc1ccc(C(C)C)cc1`?
STK33 inh: -5; p53 PUMA act: 48; ID4 SMM: inactive

What do the screens show for `COc1ccc2cc1/C=C\NC(=O)C(Cc1ccccc1)NC(=O)C1C(CCN1C(=O)C(NC(=O)C(C)N(C)C)C(C)C)O2` (stereo unspecified)?
STK33 inh: -2; p53 PUMA act: -8

Results for Cc1ccc(NC(=O)COc2ccc(CO)cc2Cl)cc1 ?
STK33 inh: 2; p53 PUMA act: 6; ID4 SMM: inactive

How did C[C@H]1CN([C@@H](C)CO)S(=O)(=O)c2ccc(-c3ccc(C#N)cc3)cc2O[C@H]1CN(C)C(=O)Nc1cc(F)ccc1F do in these assays?
p53 PUMA act: -24; ID4 SMM: active

How did Cc1cc2nc(-c3ccc(C)c(NC(=O)COc4ccc([N+](=O)[O-])cc4)c3)oc2cc1C do in these assays?
STK33 inh: 3; p53 PUMA act: 66*; ID4 SMM: inactive

Results for CC(C)(C)C(=O)CSc1nnc(-c2ccco2)o1 ?
STK33 inh: 2; p53 PUMA act: 70*; ID4 SMM: inactive

How did CC(=O)OC1=C(C(=O)c2ccccc2)N(C)S(=O)(=O)c2ccccc21 do in these assays?
p53 PUMA act: -15; ID4 SMM: inactive

Results for CO/N=[N+](\[O-])N1CCCC(C(N)=O)C1 (stereo unspecified) ?
ID4 SMM: inactive

How did C[C@@H]1CN([C@H](C)CO)C(=O)c2cc(-c3cccc(F)c3)cnc2O[C@@H]1CN(C)C(=O)Nc1cc(F)ccc1F do in these assays?
p53 PUMA act: 18; ID4 SMM: inactive

What do the screens show for `CCC(C)C1NC(=O)C(CCC(=O)O)N(C)C(=O)C(C(C)C)N(C)C(=O)CNC(=O)C2CCCN2C(=O)C(Cc2ccccc2)NC(=O)C(C(C)CC)OC(=O)C(CCC(=O)O)N(C)C(=O)C(C(C)C)NC(=O)C2CCCCN2C1=O` (stereo unspecified)?
STK33 inh: -9

How did O=C(Cc1ccccc1)c1ccccc1C(=O)NCc1ccc(F)cc1 do in these assays?
STK33 inh: -9

How did N#Cc1c(NC(=O)CCn2cnc3ccccc3c2=O)sc2c1CCC2 do in these assays?
STK33 inh: 0

How did O=C(NCCC(c1ccc(F)cc1)c1ccco1)c1cccs1 (stereo unspecified) do in these assays?
STK33 inh: -2; p53 PUMA act: 50*; ID4 SMM: inactive

Results for O=C(O)c1ccc(CSc2n[nH]c(-c3ccco3)n2)cc1 ?
STK33 inh: -2; p53 PUMA act: -15; ID4 SMM: active

Results for C[C@H]1CN([C@@H](C)CO)C(=O)c2cc(C3=CCCCC3)cnc2O[C@H]1CN(C)C(=O)Cc1ccncc1 ?
p53 PUMA act: 11

What do the screens show for `O=C(Cc1ccccc1)c1ccccc1C(=O)NCc1cccs1`?
STK33 inh: 0

What do the screens show for `O=S(=O)(N[C@@H]1CCCN(Cc2ccc(OCCO)cc2)C1)c1cccc2cccnc12`?
STK33 inh: -8; ID4 SMM: active

What do the screens show for `NCCNS(=O)(=O)c1cccc2cnccc12`?
STK33 inh: 44*

What do the screens show for `COc1ccccc1CNC(=O)c1cc2ccccc2oc1=O`?
STK33 inh: -1; p53 PUMA act: 88*; ID4 SMM: inactive

How did O=C(COc1cccc2ccccc12)Nc1cc([N+](=O)[O-])ccc1O do in these assays?
STK33 inh: -2; p53 PUMA act: 67*; ID4 SMM: inactive

What do the screens show for `CNC[C@H]1Oc2ncc(C3=CCCCC3)cc2C(=O)N([C@@H](C)CO)C[C@H]1C`?
p53 PUMA act: -1; ID4 SMM: active

What do the screens show for `Cc1cc(OCC(=O)Nc2ccccc2[N+](=O)[O-])ccc1Cl`?
STK33 inh: -1; p53 PUMA act: 86*; ID4 SMM: inactive

What do the screens show for `N#CCCN(CCC#N)C(=O)c1cc(-c2ccccc2)nc2ccccc12`?
STK33 inh: 0; p53 PUMA act: 4; ID4 SMM: active

What do the screens show for `O=C(Nc1ccc(F)cc1)C1CC(=O)n2cnnc2N1` (stereo unspecified)?
STK33 inh: 0; p53 PUMA act: -5; ID4 SMM: active

Screening results: PubChem, Broad Institute
